# About 83,000 compounds went through this panel and 20% of them were active in at least one assay; those are over-represented in the sample as a whole.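 The endpoint reported here, percent growth, reads 100 for growth as untreated, 0 for no net growth and -100 for all cells dead.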 The source made the active and inactive calls.
# Tested on: CCRF-CEM leukemia
# Assay: NCI-60 one-dose screen, 48 h (100 = growth as untreated, 0 = no growth, -100 = all killed)
# Conditions: 10 µM unless noted
# Description: Growth inhibition of the CCRF-CEM human tumor cell line is measured as a screen for anti-cancer activity. Cells are grown in 96 well plates and exposed to the test compound for 48 hours. Compounds are tested at a single concentration, which is 10^-5 M for most compounds. The reported endpoint is percent growth (GI% or GIPRCNT), where numbers from 0 - 100% represent growth inhibition, and numbers from -100% - 0 represent cell death. For example, a value of 40 represents 60% growth inhibition. A value of 0 means no net growth occurred over the course of the experiment. A value of -40 indicates 40% of cells at the beginning of the experiment died by the end of the experiment. A value of -100 means all cells are dead at the end of the experiment.
# NCI-60 Human Tumor Cell Lines Screen was performed using the standard one-dose NCI protocol, which is described in more detail at https://dtp.cancer.gov/discovery_development/nci-60/default.htm.
# Compounds with GIPRCNT values below 10 were considered active. Activity score was based on GIPRCNT using the following formula: […]
# Score is 0 for GIPRCNT values of 100 or above, 50 for GIPRCNT values of 0, and 100 for GIPRCNT values of -100.
row,SMILES,growth
1,O=C(c1ccc(O)c(C(=O)N2Cc3ccc(OCCC[P+](c4ccccc4)(c4ccccc4)c4ccccc4)cc3C2)c1)N1Cc2cccc(F)c2C1,57.4% (inactive)
2,O=C(Nc1ccc(Br)cc1)Nc1nc2ccc([N+](=O)[O-])cc2s1,10.9% (inactive)
3,C[C@H]1c2[nH]c3ccccc3c2C[C@H]2C(=O)N(CCCCCCC(=O)NO)CC(=O)N21,36.9% (inactive)
4,O=C(CN1CCN(c2cc(=O)n(-c3ccccc3)c3ccccc23)CC1)Nc1ccc(F)cc1,70% (inactive)
5,O=S(=O)(Nc1cccc2ccccc12)c1ccc(-c2cnc(C3CC3)o2)cc1,17.6% (inactive)
6,O=C(CSc1nnc(-c2ccc3nc(-c4ccccc4)[nH]c3c2)o1)Nc1ccc(C(=O)/C=C/c2ccccc2)cc1,107% (inactive)
7,Cc1nc2ncc(-c3ccc4ncnc(NCc5ccccc5)c4c3)cc2[nH]1,68.5% (inactive)
8,Fc1ccc(-c2cc3nc(C(Cl)Cl)nc(-c4ccc(F)cc4)n3n2)cc1,33.1% (inactive)
9,COC(=O)c1[nH]nc2c1C1(C(=O)c3cccc4cccc1c34)C(C#N)=C(N)O2 (stereo not given),106% (inactive)
10,COc1cc2oc(-c3cccc(NC(=O)c4cc(N)ccc4Cl)c3)cc(=O)c2c(OC)c1OC,64.9% (inactive)
11,Cn1ccnc1C(=O)/C=C/c1ccc(CNC(=O)c2ccc(F)cc2)cc1,12.8% (inactive)
12,O=C(Nc1nc2ccc([N+](=O)[O-])cc2s1)Nc1ccccc1Br,37.6% (inactive)
13,COc1ccc(-c2nc3ccc(-c4nnc(SCC(=O)Nc5ccc(C(=O)/C=C/c6ccc(Cl)cc6)cc5)o4)cc3[nH]2)cc1,96% (inactive)
14,CC1=CC(=O)C2=C(C)CC(OC(=O)CCc3ccccc3)[C@@H]3[C@H](OC(=O)[C@@H]3C)[C@@H]12 (stereo not given in full),88.7% (inactive)
15,Cc1ccc(-c2nnc(SCc3ccc(O)c4ncccc34)o2)cc1,12.3% (inactive)
16,COc1cc2nc(Cl)nc(Nc3cccc(C4=Nc5c(N)nc(N)nc5NC(c5ccccc5)C4)c3)c2cc1OC (stereo not given),34.8% (inactive)
17,Cc1cccc2c3c(sc12)C(c1ccc(Cl)cc1)c1c(nc(CC(=O)Nc2ccccc2)[nH]c1=O)O3 (stereo not given),59% (inactive)
18,O=C(CSc1nc2ccccc2c(=O)n1-c1ccccc1)Nc1cccc(C(=O)/C=C/c2ccccc2Cl)c1,113% (inactive)
19,CCN1CCN(C(=O)[C@]23CCC(C)(C)C[C@H]2C2=CC[C@@H]4[C@@]5(C)Cc6c([nH]c7ccccc67)C(C)(C)[C@@H]5CC[C@@]4(C)[C@]2(C)CC3)CC1,80% (inactive)
20,CCO/C=N/C1=C(C#N)C(c2ccc(OC)cc2)c2sc3c(C)cccc3c2O1 (stereo not given),-2.18% (active)

row,SMILES,growth
1,Cc1ccc(N2C(=O)/C(=C/C=C/c3ccco3)SC2=S)cc1,61.2% (inactive)
2,Cc1ccc(CSc2nc(-c3ccc(Cl)cc3)c(C#N)c(N3CCOCC3)n2)cc1,1.17% (active)
3,Oc1cccc2ccc(-c3nnc(SCc4ccc(O)c5ncccc45)o3)nc12,19.6% (inactive)
4,O=C(CSc1nc2ccccc2c(=O)n1-c1ccccc1)Nc1cccc(C(=O)/C=C/c2ccccc2)c1,90.3% (inactive)
5,Cc1nc(-c2ccccc2O)ccc1C(=O)N=Nc1c(O)[nH]c2ccc(Br)cc12,86.1% (inactive)
6,CCCn1cnc2c(c1=N)C(c1ccc(F)cc1)c1sc3c(C)cccc3c1O2 (stereo not given),-3.84% (active)
7,O=C1/C(=C/C=C/c2ccco2)SC(=S)N1c1ccccc1,41.3% (inactive)
8,CCOC(=O)C(=O)CC(=O)N1C(=S)NC(=O)C1CC(C)C (stereo not given),100% (inactive)
9,Cc1cccc2c3c(sc12)C(c1ccc(F)cc1)C(C#N)=C(/N=C/c1ccc(Cl)cc1)O3 (stereo not given),13.5% (inactive)
10,CCCCCc1ccc(S(=O)(=O)Nc2cccc(-c3csc(NC(=O)CCCCCN4CCN(C)CC4)n3)c2)cc1,5.75% (active)
11,COc1ccccc1-n1cc(C#N)c(N)c1C(=O)c1ccc(Cl)cc1,76.3% (inactive)
12,CC[C@H](CO)Nc1ccc2ncc(C#Cc3cncc(C(=O)Nc4ccc(CN5CCN(C)CC5)c(C(F)(F)F)c4)c3)n2n1,1.55% (active)
13,COc1cc(OC)c(S(N)(=O)=O)cc1C(C)=O,109% (inactive)
14,O=C(CN1CCN(c2cc(=O)[nH]c3ccc(F)cc23)CC1)Nc1ccc(Cl)cc1,98.2% (inactive)
15,C[C@@H](Nc1c(C#N)cnc2ccc(-c3cnc(Cl)c(NS(C)(=O)=O)c3)cc12)c1ccccc1,2.97% (active)
16,C=C=COc1cccc(/C(N)=N/C(N)=N/c2nc3ccccc3s2)c1,32% (inactive)
17,COc1cc(-c2nc(-c3ccccc3)[nH]c2-c2ccnc(NCCCNS(=O)(=O)c3cccc(F)c3)n2)ccc1Cl,24.6% (inactive)
18,Cc1ccc(CSc2nc(-c3ccc(Cl)cc3)c(C#N)c(N3CCNCC3)n2)cc1,65.6% (inactive)
19,N#C/C(=C\c1ccc(-c2ccc(Cl)cc2Cl)o1)c1ccc(F)cc1,93.7% (inactive)
20,COc1cc(/C=C2\C(=O)Nc3ccccc32)ccc1OCc1ccc(F)cc1,102% (inactive)

# Reference: PubChem BioAssay (NCI)
